Screens as filed in PubChem BioAssay.
TDP1 cell CPT: DT40-hTDP1 cell growth loss with CPT | chicken DT40 Tdp1-/-;hTDP1 cells + 20 nM CPT, ATP luminescence, 48 h | Potency, µM (highest dose often 46.2 µM), without a hit: at the top dose activity change, negative = growth inhibition, most hits filed as inhibitors | 420,000 compounds, 12% hits | AID 686979; further: nearly all actives have a fitted effect of over 55% in size
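Chicken DT40 Tdp1-/- cells complemented with human TDP1, 400 cells/well, exposed to compounds plus 20 nM camptothecin for at least 48 h at 37 C; viability read as ATP content by CellTiter-Glo luminescence.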
ELG1 repair inh: blocks ELG1-dependent DNA repair in HEK293T cells. Potency, µM (highest dose often 46.1 µM), inactives show at the highest dose activity change, negative = inhibition, actives largely listed as inhibitors. 330,000 compounds, 2.3% hits. HEK293T ELG1-luciferase reporter, luminescence, 16 h; DNA damage induced by 5-fluorouridine. AID 504467; further: nearly all actives have a fitted effect of over 55% in size
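5-Fluorouridine DNA damage + compound/DMSO, 2,000 cells/well, 16 h, 37 °C/5% CO2. ONE-Glo, 30 min RT, luminescence. Readout = decrease in reporter signal.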
TDP1 cell noCPT: qHTS for Inhibitors of human tyrosyl-DNA phosphodiesterase 1 (TDP1): qHTS in cells in absence of CPT. DT40 Tdp1-/- hTDP1 cells, no CPT, ATP luminescence, 48 h. Potency, µM (doses to about 46.2 µM), for inactives: top-dose activity change, negative = growth inhibition, usual class: inhibitors. 420,000 compounds, 15% hits. AID 686978, 2013; further: nearly all actives have a fitted effect of over 55% in size
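DT40 Tdp1-/-;hTDP1 cells, no CPT (DMSO vehicle only), 400 cells/well; compounds pin-transferred; ≥48 hr, 37 °C; CellTiter-Glo 30 min RT dark, luminescence read.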
RORg inh: blocks mouse ROR gamma transcriptional activity; 310,000 compounds, 5.4% hits; Potency, µM (doses to about 53.6 µM), for the others: top-dose activity change, negative = inhibition, most hits filed as inhibitors; P51450; Drosophila S2 Gal4-RORgamma UAS-luciferase reporter, 20 h; further: nearly all actives have a fitted effect of over 60% in size
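Luminescence from a UAS-regulated Photinus luciferase reporter in stably transfected Drosophila Schneider cells is measured; decreased signal marks ROR gamma inhibition. Fusion expression is induced by 700 uM copper sulfate for 20 hr.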
VP16 counter: counter-screen for ROR gamma inhibitors: Gal4-VP16 reporter; Drosophila S2 Gal4-VP16 UAS-luciferase, luminescence, 20 h; Potency, µM (top dose mostly 53.6 µM), without a hit: top-dose activity, negative = inhibition, usual class: inhibitors; 310,000 compounds, 3.5% hits; AID 2546;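 further: Gal4-VP16 expression switched on by copper sulfate through the metallothionein promoter; nearly all actives have a fitted effect of over 50% in size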
12-LOX inh: blocks human arachidonate 12S-lipoxygenase; purified 12hLO, xylenol orange hydroperoxide absorbance; Potency, µM (top dose mostly 108 µM), inactives show at the highest dose activity change, negative = inhibition, usual class: inhibitors; 580,000 compounds, 1.1% hits; AID 1671190
Target sequence (P18054 whole entry, looked up): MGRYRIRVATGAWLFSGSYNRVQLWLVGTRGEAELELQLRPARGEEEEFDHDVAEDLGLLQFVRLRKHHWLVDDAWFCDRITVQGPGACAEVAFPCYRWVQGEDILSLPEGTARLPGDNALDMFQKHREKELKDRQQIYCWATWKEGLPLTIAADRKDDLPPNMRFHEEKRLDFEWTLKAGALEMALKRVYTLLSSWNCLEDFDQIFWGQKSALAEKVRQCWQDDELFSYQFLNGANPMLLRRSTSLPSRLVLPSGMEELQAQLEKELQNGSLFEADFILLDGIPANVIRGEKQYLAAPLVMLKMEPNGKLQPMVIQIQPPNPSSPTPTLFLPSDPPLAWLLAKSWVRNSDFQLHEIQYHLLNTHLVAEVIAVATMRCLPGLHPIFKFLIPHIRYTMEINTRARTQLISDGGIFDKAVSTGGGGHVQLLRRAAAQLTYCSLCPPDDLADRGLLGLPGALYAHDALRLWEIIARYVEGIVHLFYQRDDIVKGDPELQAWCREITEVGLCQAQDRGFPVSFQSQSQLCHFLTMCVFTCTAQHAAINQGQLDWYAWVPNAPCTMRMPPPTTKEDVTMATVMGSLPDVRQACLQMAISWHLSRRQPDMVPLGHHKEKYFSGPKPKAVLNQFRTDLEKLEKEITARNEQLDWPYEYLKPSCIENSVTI
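Purified human 12hLO (150 nM final) in 25 mM Hepes, 0.01% Triton X-100, pH 7.0 was preincubated 15 min at room temperature with compound. Then 40 uM arachidonic acid was added, 30 min. Hydroperoxide was read by Fe-XO absorbance ratio 573/405 nm.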
* = called active by the depositor; [ ] = another dose, or the depositor's remark. Only some compounds are listed: those with a hit (about 15% of all), similar ones and a draw of the others. The call rests on the fitted dose curve; in most records, active means well fitted curve in the direction sought with a large enough effect; inconclusive means small, poorly fitted or top-dose-only effect, or another doubt; inactive means no such curve, though single readings can be large; an effect the other way counts as inactive or inconclusive. On the % scale 0 is the no-effect control and ±100 the full control effect; potency means the concentration at half of the fitted maximal effect.

For Cc1ccc(N(CCCC(=O)Nc2ccccc2Br)S(C)(=O)=O)cc1 the results were 12-LOX inh 11.5%.
COc1ccc(N2C(c3ccsc3)=Cc3cc4c(cc3C2c2c[nH]c3ccccc23)OCO4)cc1 (configuration not stated) was read as TDP1 cell CPT inconclusive, TDP1 cell noCPT 23.1µM* and 12-LOX inh 92.6%.
For CCc1ccccc1NC(=O)c1noc(C(C)C)c1[N+](=O)[O-] the results were TDP1 cell CPT 14.6µM*, ELG1 repair inh 16.5%, TDP1 cell noCPT inconclusive, RORg inh 33.8%, VP16 counter -8.4% and 12-LOX inh -17.8%.
For CCOc1ccccc1NC(=O)COC(=O)c1cc(C(=O)OC)cc([N+](=O)[O-])c1 the results were TDP1 cell CPT 3.1%, ELG1 repair inh 12.8%, TDP1 cell noCPT -12.3%, RORg inh -8.6%, VP16 counter 5.4% and 12-LOX inh -18.8%.
Cc1ccccc1C(=O)N1CCC(C(=O)Nc2ccc(C)c(S(=O)(=O)N3CCCCC3)c2)CC1 was read as TDP1 cell CPT 13µM*, ELG1 repair inh inconclusive, TDP1 cell noCPT 5.8µM* and 12-LOX inh 16.5%.
Screening O=C(Cn1c(=O)n(-c2cccc(Cl)c2)c(=O)c2sc3ccccc3c21)N1CCCC1 returned TDP1 cell CPT inconclusive, TDP1 cell noCPT 14.6µM* and 12-LOX inh inconclusive.
For COc1cccc(C2=NOC(C(=O)NCc3ccco3)C2)c1 (configuration not stated) the results were TDP1 cell CPT 9.2µM*, ELG1 repair inh 41.5%, TDP1 cell noCPT 13µM*, RORg inh 10.4%, VP16 counter -6.6% and 12-LOX inh -33.5%.
`C/C(=N/NS(=O)(=O)c1ccc(Cl)cc1)c1ccncc1` gave TDP1 cell CPT inconclusive, ELG1 repair inh 2.9%, TDP1 cell noCPT 11.4%, RORg inh 5.1%, VP16 counter -0.7% and 12-LOX inh inconclusive.
Cc1cc(N2CCN(Cc3nc(C(C)(C)C)no3)CC2)nc(C(C)C)n1 was read as 12-LOX inh -0.4%.
Screening CC(=O)NNC(=S)Nc1ccc(Cl)cc1 returned 12-LOX inh 15.1%.
Screening Cc1cc(C)cc(NC(=S)N2CCN(Cc3ccccc3)CC2)c1 returned TDP1 cell CPT inconclusive, ELG1 repair inh 3.9%, TDP1 cell noCPT inconclusive, RORg inh 7.08µM*, VP16 counter inconclusive and 12-LOX inh -10.5%.
For CCN(CC)C(=O)c1ccccc1NC(=O)c1cccc(S(=O)(=O)N(CC)CC)c1 the results were TDP1 cell CPT -16.2%, ELG1 repair inh -21.0%, TDP1 cell noCPT -10.2%, RORg inh 26.9%, VP16 counter -6.3% and 12-LOX inh -11.6%.
Screening O=c1c2sccc2ncn1Cc1coc(-c2ccccc2)n1 returned 12-LOX inh 4.4%.
N#Cc1ccc(COC(=O)c2ccc(N3CCOCC3)nc2)cc1 was read as 12-LOX inh 1.2%.
Cc1ccc2nc(N(CCCN(C)C)C(=O)COc3ccc(Cl)cc3)sc2c1 was read as TDP1 cell CPT inconclusive, ELG1 repair inh 20.6%, TDP1 cell noCPT 20.6µM*, RORg inh 6.9%, VP16 counter -10.3% and 12-LOX inh inconclusive.
Screening CCN1CCN(Cc2ccc(NC(=O)c3cc(NC(=O)N4CCNC4=O)cc(OC)c3)cc2C(F)(F)F)CC1 returned TDP1 cell CPT 16.4µM*, ELG1 repair inh inconclusive, TDP1 cell noCPT 20.6µM*, RORg inh 3.6%, VP16 counter 0.4% and 12-LOX inh inconclusive.
`CN(C(=O)C1CC1)C1CCc2ccccc21` (configuration not stated) gave 12-LOX inh 78.1%[176 µM].
CN1C[C@H](NC2CCC2)CCC[C@@H](C(=O)NC2CC2)CC1=O was read as 12-LOX inh 12.2%[176 µM].
CCc1sc(C(=O)Nc2cccc(C(C)=O)c2)cc1C was read as TDP1 cell CPT inconclusive, ELG1 repair inh inconclusive, TDP1 cell noCPT inconclusive, RORg inh 7.94µM*, VP16 counter inconclusive and 12-LOX inh -30.1%.
For CC1(C)CC(=S)Nc2ccccc2S1 the results were TDP1 cell CPT inconclusive, ELG1 repair inh -0.8%, TDP1 cell noCPT -14.0%, RORg inh 2.82µM*, VP16 counter 5.01µM* and 12-LOX inh inconclusive.
For CC(=O)c1cccc(N=c2scc(-c3ccc(S(=O)(=O)N4CCOCC4)cc3)n2CCO)c1 the results were TDP1 cell CPT 6.51µM*, ELG1 repair inh inconclusive, TDP1 cell noCPT 2.59µM*, RORg inh inconclusive, VP16 counter 2µM* and 12-LOX inh -28.7%.
`CC(C)CNC(=O)C(C)(C)Oc1nn(C(C)C)c2ccc(CN3CCOCC3)cc12` gave 12-LOX inh 49.1%[176 µM].
`CC(C)(C)CC(C)(C)N=C1Nc2ccc([N+](=O)[O-])cc2N[C@]12C[C@H]1CCCC(=O)N3CC[C@@H](C2)[C@@H]13` gave TDP1 cell CPT 17.8µM* and TDP1 cell noCPT 11.2µM*.
CCOC(=O)c1nnc(-c2ccccc2)nc1Oc1ccc(Cl)cc1 was read as TDP1 cell CPT 20.6µM*, ELG1 repair inh -8.9%, TDP1 cell noCPT 16.4µM*, RORg inh 20µM*, VP16 counter 10µM* and 12-LOX inh inconclusive.
O=C(CCc1ncc(-c2c(F)cccc2F)o1)N1CCC(OCc2ccccc2)CC1 was read as 12-LOX inh -5.2%.
Cc1ccccc1-c1cccc(C(=O)N(C)Cc2ncc[nH]2)c1 was read as 12-LOX inh 56.9%.
CC(C)=CCC/C(C)=C/C=N/NC(=O)c1cccc([N+](=O)[O-])c1 was read as TDP1 cell CPT 4.0%, ELG1 repair inh -3.1%, TDP1 cell noCPT -1.8%, RORg inh 1.58µM*, VP16 counter 1.41µM* and 12-LOX inh inconclusive.
For O=C(CCNS(=O)(=O)c1ccc2c(c1)CCN2C(=O)C1CC1)Nc1ccc(F)cc1F the results were TDP1 cell CPT 8.2µM*, TDP1 cell noCPT 13µM* and 12-LOX inh -17.0%.
Screening CCCCn1c(=O)[nH]c(=O)c2c1nc(CCC(=O)OC)n2CC(C)C returned 12-LOX inh -24.3%.
For CSc1nc(O)c(N=Nc2ccc(F)cc2F)c(=O)[nH]1 the results were TDP1 cell CPT inconclusive, ELG1 repair inh inconclusive, TDP1 cell noCPT inconclusive, RORg inh inconclusive, VP16 counter 10µM* and 12-LOX inh inconclusive.
`CN1CCN(Cc2ccc(-c3ccc(C(C)(C)C#N)cc3)nc2)CC1` gave 12-LOX inh 20µM*.
